From PubChem BioAssay (NCATS)
Several values for one entry are separate records, joined by “and”; a condition that tells them apart may be missing. Equal values may be shown once. Records with an inconclusive call do not appear. Activity calls are given as the source filed them. The call rests on the fitted dose curve; in most records, active means well fitted inhibition curve with a large enough effect; inconclusive means small, poorly fitted or top-dose-only effect; inactive means flat fitted curve, though single readings scatter.

Assays:
[1] = tested on: NIH3T3; assay: Cytotoxic Profiling of Annotated Libraries Using Quantitative High-Throughput Screening (AID 1296008); details: Five cell lines viability, CellTiter-Glo ATP luminescence, 48-72 h; max response: hits give low values
In short: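 Cells exposed to compounds for 48 or 72 hr at 37 degrees Celsius. Viability read as ATP-coupled luminescence with CellTiter-Glo after 10 min at room temperature.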

[2] = tested on: HEK293T; assay: qHTS assay to identify novel small-molecules to repurpose for Merkel cell carcinoma treatment (AID 1296009); details: MCC and control cell lines, CellTiter-Glo viability, 72 h; at 44.8 µM (top of the series) unless noted
In short: (§1)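 CellTiter-Glo luminescence after 72 hr compound exposure at 37 degree celsius gave cell viability. Libraries NPC and MIPE were run as 8- and 11-point dose responses; RLUs normalized to DMSO (negative) and no-cell (cytotoxicity) controls.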

[3] = tested on: MCC-13; assay: as above; details: MCC and control cell lines, CellTiter-Glo viability, 72 h; series mostly up to 46 µM
In short: as §1

[4] = tested on: MCC-26; assay: as above; details: MCC and control cell lines, CellTiter-Glo viability, 72 h; series mostly up to 46 µM
In short: as §1

[5] = tested on: MKL-1; assay: as above; details: MCC and control cell lines, CellTiter-Glo viability, 72 h; series mostly up to 46 µM
In short: as §1

[6] = tested on: MKL-2; assay: as above; details: MCC and control cell lines, CellTiter-Glo viability, 72 h; series mostly up to 46 µM
In short: as §1

[7] = tested on: NIH3T3; assay: as above; details: MCC and control cell lines, CellTiter-Glo viability, 72 h; at 44.8 µM (top of the series) unless noted
In short: as §1

[8] = tested on: UISO; assay: as above; details: MCC and control cell lines, CellTiter-Glo viability, 72 h; series mostly up to 46 µM
In short: as §1

[9] = tested on: WaGa; assay: as above; details: MCC and control cell lines, CellTiter-Glo viability, 72 h; series mostly up to 46 µM
In short: as §1

[10] = tested on: HACAT; assay: as above; details: MCC and control cell lines, CellTiter-Glo viability, 72 h; at 44.8 µM (top of the series) unless noted
In short: as §1
Further: nearly all actives have a fitted effect of over 60% in size.
On the % scale 0 is the no-effect control and ±100 the full control effect; potency means the concentration at half of the fitted maximal effect.

CCOC(=O)c1ccc(O)cc1
inactive: outcome [1] | outcome [2] | Potency [3] | Potency [4] | Potency [5] | Potency [6] | outcome [7] | Potency [8] | Potency [9]

COc1ccc(S(=O)(=O)Nc2nnc(CC(C)C)s2)cc1
inactive: max response [1] -3.07% | Potency [3] | Potency [4] | Potency [5] | Potency [6] | Potency [8] | Potency [9]

NC(=O)NNc1ccccc1
inactive: max response [1] -2.02% | Potency [3] | Potency [4] | Potency [5] | Potency [6] | Potency [8] | Potency [9]

CC(COc1ccccc1)NC(C)C(O)c1ccc(O)cc1 (stereo unspecified)
inactive: outcome [1] | outcome [2] | Potency [3] | Potency [4] | Potency [5] | Potency [6] | outcome [7] | Potency [8] | Potency [9]

CC1(C)S[C@@H]2[C@H](NC(=O)Cc3ccccc3)C(=O)N2[C@H]1C(=O)O (tested in a mixture with another compound)
inactive: outcome [1] | outcome [2] | Potency [3] | Potency [4] | Potency [5] | Potency [6] | outcome [7] | Potency [8] | Potency [9]

N[C@@H](CSCCCO)C(=O)O
inactive: outcome [1] | outcome [2] inactive [at 17.4 µM] | Potency [3] | Potency [4] | Potency [5] | Potency [6] | outcome [7] inactive [at 17.4 µM] | Potency [8] | Potency [9]

CCn1cc(C(=O)O)c(=O)c2cnc(N3CCNCC3)nc21
inactive: outcome [1] | outcome [2] | Potency [3] | Potency [4] | Potency [5] | Potency [6] | outcome [7] | Potency [8] | Potency [9]

Cc1cc(CC(=O)O)n(C)c1C(=O)c1ccc(Cl)cc1
inactive: max response [1] -0.54% | outcome [2] | Potency [3] | Potency [4] | Potency [5] | Potency [6] | Potency [8] | Potency [9]

NS(=O)(=O)c1cc2c(cc1Cl)NC(CSCc1ccccc1)=NS2(=O)=O
inactive: outcome [1] | outcome [2] | Potency [3] | Potency [4] | Potency [5] | Potency [6] | outcome [7] | Potency [8] | Potency [9]

CC1=C(CC(=O)O)c2cc(F)ccc2/C1=C\c1ccc(S(C)(=O)=O)cc1
inactive: max response [1] -5.99% | Potency [3] | Potency [4] | Potency [5]

COc1ccc(Cl)cc1C(=O)NCCc1ccc(S(=O)(=O)NC(=O)NC2CCCCC2)cc1
inactive: max response [1] -5.68% and -4.29% | outcome [2] | Potency [3] | Potency [4] | Potency [5] | Potency [6] | Potency [8] | Potency [9]

O=Cc1ccccc1C=O
inactive: outcome [1] | outcome [2] | Potency [3] | Potency [4] | Potency [5] | Potency [6] | outcome [7] | Potency [8] | Potency [9]

CCCCN1CCCC[C@H]1C(=O)Nc1c(C)cccc1C
inactive: max response [1] -0.105% and -0.406% | Potency [3] | Potency [4] | Potency [5] | Potency [6] | Potency [8] | Potency [9]

O=c1cc[nH]c(=O)[nH]1
inactive: outcome [1] | outcome [2] | Potency [3] | Potency [4] | Potency [5] | Potency [6] | outcome [7] | Potency [8] | Potency [9]

CNCCC(Oc1ccc(C(F)(F)F)cc1)c1ccccc1 (stereo unspecified)
active: Potency [5] 26.6 µM | Potency [9] 21.1 µM

COc1ccccc1O
inactive: max response [1] -2.65% | Potency [3] | Potency [4] | Potency [5] | Potency [6] | Potency [8] | Potency [9]

Cc1ccc2nc(N)[nH]c(=O)c2c1Sc1ccncc1
active: Potency [1] 2.37 µM and 6.51 µM | Potency [9] 3.35 µM
inactive: Potency [4] | Potency [5]

OCCN1CCN(CCCN2c3ccccc3Sc3ccc(Cl)cc32)CC1
active: Potency [4] 26.6 µM | Potency [8] 26.6 µM

CSc1ccc2c(c1)N(CCC1CCCCN1C)c1ccccc1S2 (stereo unspecified)
active: Potency [3] 26.6 µM | Potency [5] 11.9 µM | Potency [6] 3.35 µM | Potency [8] 26.6 µM | Potency [9] 23.7 µM

O=C(CCCN1CCN(c2ccccn2)CC1)c1ccc(F)cc1
inactive: max response [1] -7% and 0.386% | Potency [3] | Potency [4] | Potency [5] | Potency [6] | Potency [9]

CSc1ccc2c(c1)C(N1CCN(C)CC1)Cc1ccccc1S2 (stereo unspecified)
inactive: outcome [10] | Potency [3] | Potency [4]

CN(C)CCCN1c2ccccc2CCc2ccccc21
inactive: max response [1] -1.95% | Potency [3] | Potency [4] | Potency [5]
active: Potency [9] 23.7 µM

CCCn1cnc2c1c(=O)n(CCCCC(C)=O)c(=O)n2C
inactive: max response [1] -3.42% | Potency [3] | Potency [4] | Potency [5] | Potency [6] | Potency [8] | Potency [9]

C[C@](N)(Cc1ccc(O)cc1)C(=O)O
inactive: activity change, negative = cytotoxicity [3] 6.34% [at 4.84 µM] | activity change, negative = cytotoxicity [4] 5.04% [at 4.84 µM] | activity change, negative = cytotoxicity [5] -2.87% [at 4.84 µM] | activity change, negative = cytotoxicity [6] 7.48% [at 4.84 µM] | outcome [7] inactive [at 4.96 µM] | activity change, negative = cytotoxicity [8] 17.6% [at 4.84 µM] | activity change, negative = cytotoxicity [9] -0.23% [at 4.84 µM]
